Values joined by “and” are separate entries in the source; they are usually repeats but may differ in a detail not shown here. Equal values may be shown once. For part of these data: Measured potencies and affinities stand elsewhere. Active and inactive are the calls of the source.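 Rule for the calls, unless noted: active = luciferase signal above three times the same-plate solvent-only control wells; inactive = the rest.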

For orientation: inhibition means the relative decrease from the control value, in per cent.

Assay [1] concerns the target 6-phosphogluconate dehydrogenase, decarboxylating (Homo sapiens) (UniProt P52209). Nature of the assay: 6PGD enzyme inhibitors, primary screen, biochemical, human, recombinant enzyme, NADPH absorbance (AID 1159550;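 active = at least 20% inhibition of 6-phosphogluconate dehydrogenase activity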). The conditions noted are these: recombinant 6PGD, NADPH absorbance 341 nm; at 10 µM; stronger effect = higher value.
Assay [2] in a line: differential killing of epithelial or mesenchymal cells, primary screen, imaging, PC-3E GFP, TEM4-18 mCherry, co-culture (AID 1345086;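 active = compounds killing one labelled cell type while sparing the other, by normalised counts and ratio limits, not self-fluorescent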;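 for all read-outs here: cells exposed to compound for 72 h before imaging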;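 for red/green cell ratio (normalised): normalised mesenchymal count divided by normalised epithelial count so high means epithelial killing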). The conditions noted are these: imaging cell counts, at 1 µM; for red/green cell ratio (normalised): actives lie on both sides.
In assay [3] the test system is Aerobactin synthetase IucA (Klebsiella pneumoniae hvKP1). Nature of the assay: Biochemical IucA enzyme inhibition primary screen of the Spectrum library (AID 1346200; call rule not given here;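 note: 100% = wells without compound and 0% = wells lacking enzyme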). The conditions noted are these: malachite green pyrophosphate, A620, at 8 µM, stronger effect = lower value.
For assay [4], the target named is Mitogen-activated protein kinase 7 (Homo sapiens) (UniProt Q13164). The assay is described as follows: ERK5 transactivation activators in reporter cells, primary screen, cell-based, HTS (AID 1508626).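 Note: luciferase driven by Gal4-ERK5 fusion binding five Gal4 sites before minimal TATA.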 The conditions noted are these: HeLa Gal4-ERK5 transactivation, 18 h, at 5 µM, stronger effect = higher value.
Assay [5] in a line: polyglutamine-triggered caspase-3 activation inhibitors, cell-based (AID 1583). The settings on record: polyglutamine-induced caspase-3 activation, cell assay; stronger effect = higher value;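 tested at 10 µM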.
Assay [6] in a line: suppressors of polyQ aggregation in yeast, 75Q-TubU reporter (AID 1593). The conditions noted are these: Yeast 75Q polyglutamine aggregation reporter.
Assay [7] can be described thus: rescue of polyQ-huntingtin neuronal dysfunction in worms, whole organism, C. elegans mechanosensory neurons, N-terminal huntingtin (AID 1599). The conditions noted are these: touch response, stronger effect = higher value.
A short description of assay [8]: inhibitors of mitochondrial cytochrome c release, biochemical, purified mitochondria (AID 1603).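 Note: mouse liver mitochondria challenged with calcium chloride; signal normalized to the plate average as 100%.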 The settings on record: stronger effect = lower value.
The nature of assay [9]: inhibitors of polyQ protein aggregation (AID 1604). The conditions noted are these: polyglutamine-induced protein aggregation inhibition assay; stronger effect = higher value; tested at 2.5 µM.
Assay [10] is described as follows: enhancers of glutamate uptake in motor neurons, MN-1 cell line (AID 1612).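 Note: tested at 1 µM final; 0% = mean of DMSO vehicle wells on each plate; positive means more glutamate uptake than control and negative means less.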 The conditions noted are these: MN-1 motor neuron cells, stronger effect = higher value.
A short description of assay [11]: reducers of polyQ inclusions in PC12 cells, cell-based, NGF-treated PC12, GFPQ80 (AID 1614).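 Note: lower means fewer inclusions and 0 means no inclusions at all.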 The settings on record: PC12 NGF-treated GFP-polyQ80 inclusion reduction.
The nature of assay [12]: suppressors of polyglutamine aggregation in yeast, 75Q-TubH (AID 1616). The settings on record: S. cerevisiae 75Q-TubH polyglutamine aggregation suppression; stronger effect = higher value.
Setting [13] is: measured here: epithelial PC-3E GFP cell survival.
Setting [14] is: measured here: mesenchymal TEM4-18 mCherry cell survival.
The mark [15] stands for this setting: counts scaled to control wells, 1 = unselective.

Chain of 6-phosphogluconate dehydrogenase, decarboxylating (Homo sapiens) (P52209 whole entry, looked up): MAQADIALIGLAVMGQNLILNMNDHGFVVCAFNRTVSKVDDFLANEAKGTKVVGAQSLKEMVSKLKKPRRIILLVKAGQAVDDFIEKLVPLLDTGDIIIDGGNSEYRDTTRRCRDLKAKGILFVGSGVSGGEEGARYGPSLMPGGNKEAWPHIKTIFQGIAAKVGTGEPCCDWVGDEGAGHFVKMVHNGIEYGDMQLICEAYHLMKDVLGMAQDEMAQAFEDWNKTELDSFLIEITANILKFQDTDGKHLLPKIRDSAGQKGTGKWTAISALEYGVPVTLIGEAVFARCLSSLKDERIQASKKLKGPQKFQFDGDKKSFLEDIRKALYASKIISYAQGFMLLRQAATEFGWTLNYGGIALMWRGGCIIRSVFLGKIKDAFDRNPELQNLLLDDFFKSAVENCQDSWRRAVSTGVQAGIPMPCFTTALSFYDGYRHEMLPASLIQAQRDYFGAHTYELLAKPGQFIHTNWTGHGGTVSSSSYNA
Chain of Mitogen-activated protein kinase 7 (Homo sapiens) (Q13164 whole entry, looked up, the tested form may be a part): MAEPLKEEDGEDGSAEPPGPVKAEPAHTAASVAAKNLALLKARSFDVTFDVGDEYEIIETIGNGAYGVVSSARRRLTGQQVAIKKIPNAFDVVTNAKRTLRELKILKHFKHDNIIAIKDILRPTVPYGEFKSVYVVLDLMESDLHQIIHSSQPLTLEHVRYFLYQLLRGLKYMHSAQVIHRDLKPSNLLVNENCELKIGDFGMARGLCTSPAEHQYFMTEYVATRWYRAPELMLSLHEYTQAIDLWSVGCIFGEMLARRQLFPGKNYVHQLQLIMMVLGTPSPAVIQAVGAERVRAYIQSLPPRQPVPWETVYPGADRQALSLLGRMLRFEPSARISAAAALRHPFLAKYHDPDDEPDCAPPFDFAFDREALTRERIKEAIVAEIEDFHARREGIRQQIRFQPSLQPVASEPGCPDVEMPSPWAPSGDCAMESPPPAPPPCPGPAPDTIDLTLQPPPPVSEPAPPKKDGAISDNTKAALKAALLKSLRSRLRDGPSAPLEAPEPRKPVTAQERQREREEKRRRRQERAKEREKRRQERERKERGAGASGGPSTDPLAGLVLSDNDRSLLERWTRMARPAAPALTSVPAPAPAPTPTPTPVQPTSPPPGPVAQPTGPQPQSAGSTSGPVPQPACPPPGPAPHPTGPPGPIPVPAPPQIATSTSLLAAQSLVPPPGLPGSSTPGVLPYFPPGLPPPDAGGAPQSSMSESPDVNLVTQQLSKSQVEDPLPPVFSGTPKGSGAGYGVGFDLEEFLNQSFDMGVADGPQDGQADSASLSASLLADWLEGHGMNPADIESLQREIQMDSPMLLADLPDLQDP

On to `C=C(C)c1cc2cc(C(C)=O)c(O)cc2o1`, for which the inhibition in assay [1] was 13.2% (inactive). For the same compound, in assay [2], the red/green cell ratio (normalised) is 0.8 (inactive). Further, the normalised cell number in assay [2] (setting [13]) is 1.14; in [2] (setting [14]) it was 0.92. The activity remaining in assay [3] is 104% (inactive). Further, the luciferase signal in assay [4] was 64 AU (inactive).

On to `O=C1NC(=O)C(=O)C(=O)N1`, for which, in assay [1], the inhibition is -13.9% (inactive). For the same compound, the red/green cell ratio (normalised) in assay [2] is 0.89 (inactive). For the same compound, the normalised cell number is 1.09 in assay [2] (setting [13]) and 0.98 in assay [2] (setting [14]). In addition, the activity remaining in [3] was 123% (inactive). In addition, the luciferase signal in assay [4] is 44 AU (inactive).

As to `CC(=O)C1CCC2C3CCC4C[C@H](O)CCC4(C)C3C[C@H](O)C12C` (stereo partly specified), the inhibition in assay [1] is -3.34% (inactive). The red/green cell ratio (normalised) in assay [2] is 1.12 (inactive). Also, the normalised cell number in assay [2] (setting [13]) was 0.99; in assay [2] (setting [14]), 1.11. Also, the activity remaining in assay [3] is 112% (inactive). For the same compound, in assay [4], the luciferase signal was 32 AU (inactive).

Regarding `C/C=C(/C)C(=O)O[C@H]1CC[C@@]2(C)[C@@H]3CC[C@H]4[C@]5(O)C[C@H](O)[C@@]6(O)[C@@H](CN7C[C@@H](C)CC[C@H]7[C@@]6(C)O)[C@]5(O)C[C@@]42O[C@]13O`, the inhibition in assay [5] is -10.4%; in assay [1] it was -10.1% (inactive). In assay [6], this compound showed a score of 1.23. This compound displayed a rescue above control in assay [7] of 6.62. In addition, the cytochrome c release ratio in assay [8] came to 0.66. Moreover, the inhibition of aggregation in assay [9] was found to be 73.8%. Moreover, in assay [10], the glutamate uptake change came out at 7.49%. In [11], this compound registered an inclusion score of 2. Besides, the aggregation suppression score in [12] was determined as 1.05. Besides, in assay [2], the red/green cell ratio (normalised) was 0.76 (inactive). Further, the normalised cell number was found to be 1.31 in [2] (setting [13]) and 1 in [2] (setting [14]). Further, in [3], the activity remaining is 98.9% (inactive). Further, the luciferase signal in assay [4] was 96 AU (inactive) and 56 AU (inactive).

With `CN1CCCCC1c1ccc(-c2cccnc2)nc1` (stereo unspecified), in assay [1], the inhibition was -0.658% (inactive). In addition, the red/green cell ratio (normalised) in assay [2] (setting [15]) is 1.09 (inactive). Besides, the normalised cell number in assay [2] (setting [13]) came to 0.96; in [2] (setting [14]), 1.04. The activity remaining in assay [3] was 113% (inactive). Moreover, the luciferase signal in [4] was 52 AU (inactive).

As to `COc1cc2c(cc1OC)[C@@H]1C(=O)c3ccc4oc(C(C)C)cc4c3O[C@@H]1CO2`, in assay [1], the inhibition is 4.17% (inactive). The red/green cell ratio (normalised) in [2] was 0.79 (inactive). Moreover, the normalised cell number amounted to 1.25 in assay [2] (setting [13]) and 0.98 in assay [2] (setting [14]). Besides, the activity remaining in [3] is 104% (inactive). Besides, in [4], the luciferase signal was 76 AU (inactive).

For `Cc1[nH]c2ccccc2c1CN(C)C`, the inhibition in assay [1] was -5.39% (inactive). In addition, the red/green cell ratio (normalised) in [2] is 0.92 (inactive). The normalised cell number in [2] (setting [13]) stood at 0.99; in [2] (setting [14]), 0.91. For the same compound, the activity remaining in assay [3] is 101% (inactive). Besides, in assay [4], the luciferase signal was 44 AU (inactive).

Turning to `COC(=O)[C@]1(C)CC[C@]2(C)CC[C@]3(C)C4=CC=C5C(=CC(=O)C(O)=C5C)[C@]4(C)CC[C@@]3(C)[C@@H]2C1`, in assay [1], the inhibition is 9.49% (inactive). The red/green cell ratio (normalised) in [2] is 0.14 (inactive). Moreover, the figures for the normalised cell number in assay [2] (setting [13]) and in assay [2] (setting [14]) were 0.01 and 0, respectively. For the same compound, in assay [3], the activity remaining is 87.2% (inactive). Besides, the luciferase signal in assay [4] is 152 AU (inactive).

Consider `O=C1C=C2C(=CCOC2O)O1` (stereo unspecified), for which the inhibition was 71.1% in [5] and 4.22% (inactive) in [1]. In assay [6], this compound came in with a score of 1.15. Also, the rescue above control in [7] is -6.1. In [8], the cytochrome c release ratio worked out at 0.78. Also, in [9], the inhibition of aggregation is 0%. Also, the glutamate uptake change in [10] is -4.18%. The same compound returned an aggregation suppression score in assay [12] of 0.84. Moreover, the red/green cell ratio (normalised) in assay [2] was 0.44 (inactive). In addition, the normalised cell number was 0.14 in assay [2] (setting [13]) and 0.06 in assay [2] (setting [14]). The activity remaining in assay [3] was 124% (inactive). In addition, in [4], the luciferase signal is 3170 AU (active).

Consider `CC(C)CCCC1(C)C=Cc2c(O)c3c(c(CCC(C)C)c2O1)OC12C(CC4CC1C(C)(C)OC2(CCC(C)C(=O)O)C4O)C3=O` (stereo unspecified), for which, in assay [1], the inhibition is 0.442% (inactive). In addition, the red/green cell ratio (normalised) in assay [2] was 0.9 (inactive). The normalised cell number in assay [2] (setting [13]) was 0.98; in [2] (setting [14]), 0.88. Besides, the activity remaining in assay [3] was 98% (inactive). Also, in assay [4], the luciferase signal was 76 AU (inactive).

Take `O=c1cccc2n1CC1CC2CN2CCCC[C@@H]12` (stereo partly specified): the inhibition in [1] was 1.69% (inactive). The red/green cell ratio (normalised) in assay [2] (setting [15]) is 1.02 (inactive). Further, the normalised cell number in assay [2] (setting [13]) amounted to 0.92; in assay [2] (setting [14]), 0.94. Moreover, the activity remaining in [3] was 116% (inactive). Further, in assay [4], the luciferase signal was 56 AU (inactive).

For the origin of these results see PubChem BioAssay.
